Source: PubChem
rCAG binder = molecules binding r(CAG) RNA repeats. r(CAG) RNA repeat, TO-PRO-1 dye displacement fluorescence. inhibition, % at 3 µM. 1.3% of 370,000 active;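 active means inhibition above the plate cutoff, the mean of all test compounds on that plate plus 3 SD, cut at about 35% in these data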;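 further: higher means more dye released from RNA so lower well fluorescence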
NR3A LBD binder = NR3A (human) ligand-binding domain modulation; AID 1259313; 2.5% of 340,000 active; NR3A LBD differential scanning fluorimetry, Tm shift; 0% = protein alone, 100% = glycine-bound protein; Tm shift relative to glycine control, % at 25 µM;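 active means melting temperature shift of at least 10% of the positive control shift, at one fixed dose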
NadD inh = blocks S. aureus nicotinate mononucleotide adenylyltransferase | purified NadD enzyme, colorimetric absorbance read-out | inhibition, % at 20 µM | 0.78% of 360,000 active; in the data active means inhibition above about 26%
FAS TE block = inhibitors of human fatty acid synthase thioesterase domain. AID 602261. recombinant FAS-TE, OMFH fluorogenic substrate, fluorescence endpoint. P49327. 0.67% of 360,000 active. inhibition, % at 15 µM;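 active means compounds whose normalised, plate-corrected inhibition of enzyme fluorescence in the single-dose primary screen is 50% or more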
Hits are given with their value; i = inactive; nt = no result shown; ! = repeats disagree. Rows were chosen to be rich in hits. Some 4.3% of all compounds tested hit in one or more screens of this group.

SMILES	rCAG binder	NR3A LBD binder	NadD inh	FAS TE block
C[C@H](O)[C@@H]1CN2CCc3c([nH]c4c(-c5ccc6c(c5)OCO6)cccc34)[C@@H]2C[C@@H]1N(C)C(=O)c1ccco1	i	nt	nt	nt
COc1cccc(NC(=O)CN(C)C(=O)/C=C/c2cn(-c3ccccc3)nc2-c2ccc(C)cc2)c1	i	17	i	i
CCCN1CCCCC(NC(=O)c2ccc(C)cc2C)C1=O (centres undefined)	i	nt	nt	nt
Cc1cccn2cc(-c3cccc(NC(=O)c4cccs4)c3)nc12	i	23	i	i
COc1ccc(CNS(=O)(=O)c2cc(Br)ccc2Br)c(OC)c1	i	nt	nt	nt
O=C(Nc1ccc(Cl)cc1)c1ccc2ncsc2c1	i	23.9	i	i
Cc1nc(C)c(-c2csc(Nc3ccc(S(N)(=O)=O)cc3)n2)s1	i	32	i	i
CCCCCCCCN1[C@@H](CC(=O)OC)c2cc(F)ccc2S1(=O)=O	i	i	i	i
CN1CCCCC(NC(=O)c2ccc3ccccc3c2)C1=O (centres undefined)	i	nt	nt	nt
COc1ccc(C2C(C(=O)N3CCCCC3C)CC(=O)N2c2ccc(OC)cc2)cc1 (centres undefined)	i	nt	nt	nt
CCOC(=O)c1ccc(NC(=S)N2CCSC2c2ccc(Br)cc2)cc1 (centres undefined)	i	18.2	i	i
CC(C)(C)c1ccc(OCc2ccc(C(=O)NN)o2)cc1	i	i	i	i
CC(C)CNC(=O)OCc1cn(Cc2ccc(F)cc2F)nn1	i	nt	nt	nt
CCCCN(C)C(=O)CNc1nnnn1-c1ccccc1	i	nt	nt	nt
CC(=O)Nc1ccc(S(=O)(=O)c2ccc(N)cc2)cc1	i	i	i	i
COc1ccc2c(/C=N/NS(=O)(=O)c3ccc(C)cc3)c[nH]c2c1	i	33.4	i	i
CN(C)C(=O)CCc1ccc2c3c([nH]c2c1)[C@]1(CCc2ccccc2)[C@@H](C(=O)N2CCCCC2)C[C@H](CC(=O)NCc2cccc(C(F)(F)F)c2)C(=O)N1CC3	i	15.2	i	i
O=C(NCc1ccc(C(=O)N2CCCN(Cc3ccccc3)CC2)cc1)c1cccc(Br)c1	i	nt	nt	nt
Cc1cc(Oc2cccnc2)ccc1NC(=O)Cc1cn(C)c2ccccc12	i	nt	nt	nt
Cc1ccc(C2=NOC(=O)/C2=C\C=C\c2ccccc2)cc1	i	i	25.9	i
Cc1ccc(NC(=O)c2cc3ccccc3cc2O)cc1	i	22	i	i
Cc1cccc(-c2cc(N)n(-c3ccccc3)n2)c1	i	31	i	i
CCOc1ccc(Br)cc1S(=O)(=O)Nc1ccc(C(=O)Nc2ccc(C)cc2)cc1	i	17.6	i	i
CC(=O)Nc1ccc2c(c1)OCO2	i	i	i	i
C/C=C/C=C/C(=O)N1C[C@H](C)N(C)C[C@H]1C	i	nt	nt	nt
SMILES	rCAG binder	NR3A LBD binder	NadD inh	FAS TE block
O=C(Nc1ccccn1)c1ccc(Br)c(S(=O)(=O)N2CCCCC2)c1	i	13	i	i
COC(=O)[C@]12C[C@H](CC(=O)N3CCCCC3)C(=O)N(CCc3ccc(OC)c(OC)c3)C1=C[C@H](C(C)C)O[C@@H]2C1CC1	i	nt	nt	nt
O=C(COC(=O)c1cccc(S(=O)(=O)N2CCOCC2)c1)Nc1ncc(Cl)cc1Cl	i	i	i	i
O=S(=O)(NCCc1ccccc1)c1ccc(F)cc1Br	i	13	i	i
Nc1ccc(C(=O)OCc2csc(-c3ccccc3)n2)cc1[N+](=O)[O-]	i	29	i	i
CCNc1nc(NCC)nc(N/N=C/c2ccc([N+](=O)[O-])o2)n1	i	i	i	i
O=c1cc(-c2ccccc2)c2ccc(O)cc2o1	i	11	i	i
COc1ccc(Cl)cc1NC(=O)c1cc(-c2cc(C)ccc2O)n[nH]1	i	300.5	i	i
COC(=O)c1cc2c(c3c4cc(C#N)ccc4n(S(=O)(=O)c4ccc(C)cc4)c13)C(=O)N(C)C2	i	nt	nt	nt
O=C(CSc1nnc(COc2ccccc2)n1-c1ccccc1)Nc1ccc2c(c1)OCCO2	i	nt	nt	nt
Cc1ccccc1N1CCN(C(=O)CCn2nnc3ccccc32)CC1	i	nt	nt	nt
CCCCN1CCS(=O)(=O)N(Cc2cn(Cc3ccccc3Br)nn2)C(C(=O)OC)C1 (centres undefined)	i	nt	nt	nt
C#CCCN([C@@H](CC(C)C)C(=O)OC)S(=O)(=O)c1ccc(F)cc1Br	i	nt	nt	nt
C/C(=N\Nc1cccc([N+](=O)[O-])c1)c1ccccc1O	i	31	i	i
Cc1cccc(C(=O)O/N=C(\N)c2ccc(Cl)cc2)c1	i	11	i	i
C#CCOCCOCCOCCNc1nc(N2CCN(C(=O)[C@H]([C@@H](C)CC)n3cc([C@@H](N)CC(C)C)nn3)CC2)nc(N2CCN(C(=O)[C@H](Cc3cc4ccccc4[nH]3)n3cc([C@@H](N)Cc4ccc(O)cc4)nn3)CC2)n1	nt	i	nt	nt
COc1ccccc1Nc1nc(C)c(C(=O)Nc2ccccc2)s1	i	25	i	i
Cn1c(=O)c(NCCc2ccccc2)c2c3c(cccc31)C(=O)c1ccccc1-2	i	43	i	i
COc1ccc(-c2nnc(SCC(=O)Nc3cccc4ccccc34)n2Cc2ccco2)cc1	i	nt	nt	nt
COc1ccc(NC(=O)Nc2ccc(N(C)C)cc2)cc1	i	11.8	i	i
COc1cc(C(=O)NC2CCCCN(Cc3cccc(Cl)c3)C2=O)cc(OC)c1OC (centres undefined)	i	nt	nt	nt
COc1ccc(Cl)cc1C(=O)O/N=C(\N)c1ccncc1	i	11	i	i
O=C(Nc1cccc(O)c1)c1c(O)c2ccccc2[nH]c1=O	i	44.4	i	i
Cc1ccc2nc(-c3ccc(C#N)cc3)c(Cc3cccc(F)c3)n2c1	i	nt	nt	nt
COc1ccc2cc1Oc1ccc(cc1)C[C@H]1c3c(cc(OC)c4c3Oc3c(ccc5c3[C@H](C2)N(C)CC5)O4)CCN1C	nt	i	i	66.1
SMILES	rCAG binder	NR3A LBD binder	NadD inh	FAS TE block
COc1ccc(-n2c(C)cc(-c3csc(NC(=O)c4ccc(S(=O)(=O)N(C)C)cc4)n3)c2C)cc1	i	i	34.4	i
Cc1ccccc1S(=O)(=O)N1CCC(c2nc3ccccc3o2)CC1	i	nt	nt	nt
COc1ccc(C(=O)NCC2CCN(C(=O)C(=O)c3cc4ccccc4o3)CC2)c(OC)c1	i	nt	nt	nt
COC(=O)c1ccc(NC(=O)Nc2ccc(OC)cc2)cc1	i	10.3	i	i
Oc1[nH]c(=S)sc1/C=C1\C(c2ccccc2)=Nc2ccccc21	i	16	i	i
O=C(C[C@H]1C[C@H](C(=O)N2CCOCC2)[C@@]2(CCC3CCCC3)c3[nH]c4cc(-c5ccco5)ccc4c3CCN2C1=O)NCc1cccc(C(F)(F)F)c1	i	i	i	i
COc1ccc(OCC(=O)Nc2ccc(N3CCN(C(=O)c4ccccc4C)CC3)cc2)cc1	i	18	i	i
O=C(Nc1nc2ccccc2s1)c1ccc(Cl)s1	i	20.9	i	i
CC1CC(=O)c2c(cc3c(-c4c(O)cc(O)c5c(O)c6c(cc45)OC(C)CC6=O)c(O)cc(O)c3c2O)O1 (centres undefined)	nt	23.8	i	i
